# Screening data as filed in PubChem.
# hgDAF12 agonist = hgDAF-12 agonism, primary luciferase screen | HEK293 GAL4-hgDAF12 UAS-luciferase reporter, agonist luminescence; normalized to butyrate control | 370,000 compounds, 1.8% hits | activation, % at 6.8 µM;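 active means activation above a cutoff set at the mean of all screened compounds plus 3 SD, cut at about 10% in these data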;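 further: 0% = DMSO wells and 100% = sodium butyrate wells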
# DAX1 inh = blocks DAX1 repression of SF-1 activated StAR promoter; inhibition, % at 6.8 µM; HEK293T StAR-luciferase reporter, SF-1/DAX-1 repression relief; 370,000 compounds, 1.1% hits;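 active means inhibition above the mean over all tested compounds plus 3 SD, cut at about 3.6% in these data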;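 further: 0% = DAX-1 cells with DMSO and 100% = cells lacking DAX-1 with DMSO; higher inhibition means more luminescence from relief of DAX-1 repression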
# hcDAF12 agonist = H. contortus DAF-12 activation, primary screen. HEK293 hcDAF-12 lit1-tk-luc reporter, luminescence; 0% DMSO, 100% Δ7-dafachronic acid. activation, % at 6.8 µM. 370,000 compounds, 1.4% hits. AID 652067;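 active means activation above the mean of all tested compounds plus 3 SD, cut at about 5.5% in these data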;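 further: 100% = response to 3 µM Δ7-dafachronic acid high control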
# SMARCA2 act = activators of SMARCA2 function. MG213 cells, MMTV-luciferase reporter, dexamethasone, overnight. activation, % at 9.1 µM. 370,000 compounds, 1% hits. AID 652017; in the data active means activation above about 7.8%;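 further: 0% = vehicle wells and 100% = reference activator wells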
# ssDAF-12 act = S. stercoralis DAF-12 activation, primary screen; activation, % at 6.8 µM; HEK293 ssDAF-12/GRIP1 lit1-tk-luc reporter, luminescence; % of 3 µM dafachronic acid response; 370,000 compounds, 1% hits;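 active means activation above the mean over all tested compounds plus 3 SD, cut at about 0.9% in these data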;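 further: 0% = DMSO-only wells and 100% = 3 µM delta7-dafachronic acid wells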
# hgDAF12 conf = confirmation of H. glycines DAF-12 agonists. activation, % at 6.8 µM. shares compounds with hgDAF12 agonist. HEK293 GAL4-hgDAF12 luciferase reporter, agonist mode; percent of butyrate response. 3,300 compounds, 80% hits;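 active means mean activation over triplicate wells above the hit cutoff derived from the earlier primary screen, cut at about 11% in these data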;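 further: 0% = DMSO low control and 100% = 2 mM sodium butyrate high control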
# LXRb DAF12 ctr = activates human LXR-beta, counter-screen for DAF-12 agonists | 3,300 tested, under 10 active | AID 743051 | activation, % at 6.8 µM | shares compounds with hgDAF12 agonist | HEK293 Gal4-LXR luciferase reporter, 24 h;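 active means mean activation of the triplicate above a set limit carried over from the primary screen, none filed active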
# Target sequence (P55055 whole entry, looked up, the tested form may be a part): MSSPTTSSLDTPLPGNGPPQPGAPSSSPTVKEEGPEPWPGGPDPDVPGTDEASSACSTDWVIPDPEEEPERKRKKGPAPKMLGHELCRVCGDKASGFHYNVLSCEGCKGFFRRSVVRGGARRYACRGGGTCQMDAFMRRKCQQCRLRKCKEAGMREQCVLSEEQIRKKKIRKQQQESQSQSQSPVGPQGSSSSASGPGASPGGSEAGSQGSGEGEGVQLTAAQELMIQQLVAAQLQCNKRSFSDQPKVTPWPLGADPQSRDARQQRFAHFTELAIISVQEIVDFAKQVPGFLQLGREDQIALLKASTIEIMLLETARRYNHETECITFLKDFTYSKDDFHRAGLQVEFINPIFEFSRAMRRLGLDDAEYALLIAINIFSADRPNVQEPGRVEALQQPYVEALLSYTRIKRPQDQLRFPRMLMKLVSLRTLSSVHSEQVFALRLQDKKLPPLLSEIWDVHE
# Active calls of the source: *; x = no result shown. In the library only some 4.2% were active in any assay of this set; here they are far more common.
SMILES,hgDAF12 agonist,DAX1 inh,hcDAF12 agonist,SMARCA2 act,ssDAF-12 act,hgDAF12 conf,LXRb DAF12 ctr
C/C(=N\NC(=O)c1nn(C)cc1Br)c1ccncc1,9.9,1.9,1.4,1.2,-1.3,x,x
CSc1ccc(/C=N/NC(=O)c2ccccc2Cl)cc1,18.3*,-1.4,3.6,3.2,-0.8,13.0*,0.4
Cc1cc(OCC(=O)Nc2c(C(C)C)cccc2C(C)C)no1,20.4*,-1.0,-0.8,1.6,-1.2,-0.5,0.0
Cc1ccc(/C=C/C(=O)c2ccc(N3CCOCC3)cc2)s1,14.4*,0.1,1.8,2.6,-0.7,9.3,0.8
Cc1ccc(C(=O)Oc2coc(CSc3ncccn3)cc2=O)cc1[N+](=O)[O-],-1.3,x,-1.2,x,-1.3,x,x
C/C(=N\NC(=O)c1ccn[nH]1)c1cn(C)nc1C,15.1*,2.1,3.2,7.7,1.3*,10.1,0.3
Cc1cc(NC(=O)C2COc3ccccc3O2)no1 (stereo unspecified),19.4*,1.0,4.5,1.0,-1.1,4.6,0.2
O=c1c(Cl)c(N2CCCCC2)cnn1-c1nc2ccccc2[nH]1,-8.3,-0.9,-1.7,0.1,-2.3,x,x
O=C(NNC1=NCCCCC1)Nc1cccc(Cl)c1,18.5*,1.5,4.9,2.8,-0.4,18.4*,0.4
COc1ccccc1Cc1c(-c2cccc(Cl)c2)nc2ccc(Br)cn12,6.7,3.0,-0.2,2.6,-0.3,x,x
FC(F)(F)c1cnc2c(-c3ccccc3)n[nH]c2c1,14.3*,1.3,4.4,2.7,0.5,7.3,0.3
O=C(CSc1nnc(-c2ccccc2Br)o1)N1CCOCC1,7.7,0.8,3.7,1.6,-0.4,x,x
C#CCN1C[C@@]2(O)CC[C@@H](O)[C@@H](OC)[C@@H]2[C@@]1(C)[C@H](O)CC=C(C)C,-2.0,-0.6,-1.4,-0.9,-1.5,x,x
COCC#Cc1cnc2c(c1)C(=O)N([C@@H](C)CO)C[C@H](C)[C@H](CN(C)C(=O)c1ccc3c(c1)OCO3)O2,1.4,-0.2,1.1,-0.2,-1.1,x,x
COc1cccc(C(=O)O/N=C(\N)c2ccncc2)c1,16.7*,2.0,1.9,7.8*,-0.9,16.1*,0.7
CC(=O)c1ccc(OCc2cc(C(=O)N3CCN(c4ccccc4)CC3C)no2)cc1 (stereo unspecified),20.8*,2.6,6.1*,2.4,-0.7,18.4*,0.6
CC1=C/C(=N\NC(=O)c2ccccc2)CC1,13.5*,1.5,2.6,0.9,-0.1,1.1,0.1
CN(C)Cc1c(C(C)(C)O)[nH]c2cc(C(F)(F)F)ccc12,-0.9,-0.6,1.2,0.9,-0.8,x,x
CCOc1ccc(-c2cnc3cccnn23)cc1,15.0*,3.5,4.5,-0.2,0.0,11.2*,0.5
Cc1ccc(C(=O)NCCCc2ccccc2)c(Cl)c1,14.7*,2.0,6.5*,3.5,0.4,11.4*,0.5
O=C(CSc1nnc(-c2cccnc2)n1-c1ccc(Cl)cc1)Nc1ccc(S(=O)(=O)Nc2nccs2)cc1,-2.5,-0.1,-1.6,-3.3,-1.5,x,x
Oc1ccc(Br)c(CN2CCN(c3ncc(Cc4ccccc4)cn3)CC2)c1,-0.5,-0.9,-0.9,-6.7,-0.9,x,x
N#C/C(=C(/O)c1ccco1)c1nc2ccccc2[nH]1,22.1*,3.9*,1.4,3.8,1.2*,22.8*,0.2
O=c1c2ccccc2nnn1COc1ccc(F)cc1Cl,4.3,0.3,1.3,0.5,-1.5,x,x
O=C(Nc1ccc2sccc2c1)c1cccc(N2C(=O)CCC2=O)c1,16.9*,4.2*,1.6,2.8,-0.4,12.8*,0.3
SMILES,hgDAF12 agonist,DAX1 inh,hcDAF12 agonist,SMARCA2 act,ssDAF-12 act,hgDAF12 conf,LXRb DAF12 ctr
O=C(NCc1ccccc1Cl)O[C@H]1CC[C@@]23CCCN2C(=O)CCC[C@H]3C1,-1.2,x,-0.3,x,-1.8,x,x
O=C(N/N=C/CCc1ccccc1)C1CCCCC1,-2.0,-0.1,0.1,2.9,0.1,x,x
COc1ccc(Cn2c(-c3ccccc3)nc3c(c(=O)c4ccccc4n3C)c2=O)cc1,-1.6,0.1,3.1,1.6,-0.9,x,x
O=C(Nc1ccc(N2CCOCC2)nc1)c1ccc(C(F)(F)F)cc1,-4.2,-4.8,-4.3,-6.6,-3.0,x,x
COC(=O)c1ccc2nc(-c3ccc(C)cc3)c(Cc3ccc(C)cc3)n2c1,1.0,-0.9,1.9,2.0,-1.7,x,x
O=C(Nc1ccc(F)cc1)C(c1cccc(F)c1)N1CCN(c2cccc(C(F)(F)F)n2)CC1 (stereo unspecified),3.2,-1.1,-0.3,-7.0,-1.0,x,x
CN(C)/C=N/c1nc(-c2ccc3ccccc3c2)cs1,17.9*,2.4,4.3,3.0,0.3,12.2*,0.6
CCOC(=O)C1(Cc2ccccc2Cl)CCN(C(=O)CN2CCOC2=O)CC1,16.6*,1.9,2.4,4.3,0.2,10.2,0.3
CN=c1scc(-c2cccs2)n1/N=C/c1ccc(O)c(O)c1O,13.6*,3.4,6.1*,-1.1,0.1,11.0*,0.7
O=C(Nc1ccc(NC(=O)c2cccs2)cn1)c1ccccc1,15.8*,3.3,5.2,5.0,-0.2,15.3*,1.0
Cc1ccc(NC(=O)c2scc3c2CCCC3)cc1,23.4*,3.5,6.2*,4.2,0.6,15.5*,0.6
COc1ccc(C2(C)NC(=O)N(CC(=O)Nc3ccc(-c4nc5ccc(C)cc5s4)cc3)C2=O)cc1 (stereo unspecified),18.8*,3.6,2.2,4.3,0.1,11.0*,0.5
Cc1nn2cc(-c3ccc(-c4ccccc4)cc3)nc2s1,15.3*,2.4,5.7*,-2.1,0.9,16.0*,0.8
O=C(/C=C/c1ccc(Cl)cc1)Nc1ccc(N2CCCCC2)cc1,-0.8,0.1,-0.9,-1.5,-0.8,x,x
COCCNC(=O)c1ccc2c3n(nc2c1)-c1ccc(Cl)cc1CO3,7.2,1.5,2.6,6.6,-0.5,x,x
COc1ccc(C(=O)C2(C(=O)NC3CCCC3)CC(c3ccccc3C(F)(F)F)=NO2)cc1 (stereo unspecified),2.6,-0.3,-1.7,-1.2,-1.3,x,x
O=C(/C=C/c1c[nH]c2ccccc12)c1ccccc1,16.3*,0.9,5.2,5.3,0.5,19.6*,0.8
C=CCc1c(C)nc2cc(-c3ccc(C)cc3)[nH]n2c1=O,13.8*,1.6,6.3*,5.0,1.0*,11.3*,0.9
Cn1cccc1C(=O)N/N=C/c1c(Cl)cccc1Cl,13.4*,2.4,5.9*,1.1,0.6,12.1*,0.5
COc1ccc(S[C@]2(C(=O)N(C)C)CC(=O)N[C@@H]2c2ccc(OC)cc2)cc1,0.5,-0.2,-1.1,-1.8,-0.7,x,x
